Laboratory results from PubChem BioAssay (NCI).
Compounds without any hit were thinned out: in the full panel of roughly 83,000, 20% have a hit.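 Results are percent growth after 48 hours of single-concentration exposure. 100 means growth as in untreated cells, lower positive values show inhibition; negative values down to -100 show cell death.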 The source made the active and inactive calls. The calls were made as follows: active = growth percent below 10; inactive = the rest.

Key:
Test in all cases: NCI-60 one-dose screen, 48 h (100 = growth as untreated, 0 = no growth, -100 = all killed)
Conditions in all cases: 10 µM unless noted
SR leukemia = tested on: SR leukemia
RPMI-8226 leukemia = tested on: RPMI-8226 leukemia
OVCAR-8 ovarian = tested on: OVCAR-8 ovarian
OVCAR-5 ovarian = tested on: OVCAR-5 ovarian
OVCAR-4 ovarian = tested on: OVCAR-4 ovarian
SK-OV-3 ovarian = tested on: SK-OV-3 ovarian
IGROV1 ovarian = tested on: IGROV1 ovarian
OVCAR-3 ovarian = tested on: OVCAR-3 ovarian
NCI/ADR-RES ovarian = tested on: NCI/ADR-RES ovarian
T-47D breast = tested on: T-47D breast
BT-549 breast = tested on: BT-549 breast
MDA-MB-435 melanoma = tested on: MDA-MB-435 melanoma
SW-620 colon = tested on: SW-620 colon
MCF7 breast = tested on: MCF7 breast
HCT-116 colon = tested on: HCT-116 colon
HCC-2998 colon = tested on: HCC-2998 colon
KM12 colon = tested on: KM12 colon
HS 578T breast = tested on: HS 578T breast

Measured: growth

COc1cc2c(c(OC)c1OC)-c1ccc(NNC(=S)N(Cc3cccc(C[N+](Cc4cccc(CNC56CC7CC(CC(C7)C5)C6)c4)(Cc4cccc(CNC56CC7CC(CC(C7)C5)C6)c4)Cc4cccc(CN(C(=S)NNc5ccc6c(cc5=O)[C@@H](NC(C)=O)CCc5cc(OC)c(OC)c(OC)c5-6)C56CC7CC(CC(C7)C5)C6)c4)c3)C34CC5CC(CC(C5)C3)C4)c(=O)cc1[C@@H](NC(C)=O)CC2 (some centres not stated)
inactive: OVCAR-8 ovarian 16.1% | OVCAR-5 ovarian 37% | OVCAR-4 ovarian 29.3% | SK-OV-3 ovarian 37% | IGROV1 ovarian 10.6% | OVCAR-3 ovarian 20.7% | NCI/ADR-RES ovarian 76.3% | T-47D breast 51.8%
active: SR leukemia -49.9% | RPMI-8226 leukemia -46.6% | BT-549 breast -4.6% | MDA-MB-435 melanoma -9.46% | SW-620 colon 3.6% | MCF7 breast -24.6% | HCT-116 colon -54.6% | HCC-2998 colon -58.4% | KM12 colon 4.25%

C/C(=N\Nc1cc(C)nc2ccc(Br)cc12)c1ccc([N+](=O)[O-])cc1
active: SR leukemia 1.78%
inactive: RPMI-8226 leukemia 27.5% | OVCAR-8 ovarian 50.8% | OVCAR-5 ovarian 111% | OVCAR-4 ovarian 47% | SK-OV-3 ovarian 84.1% | IGROV1 ovarian 53.4% | OVCAR-3 ovarian 26.8% | NCI/ADR-RES ovarian 81.1% | T-47D breast 62% | BT-549 breast 105% | MDA-MB-435 melanoma 72.6% | SW-620 colon 49.3% | MCF7 breast 43.9% | HCT-116 colon 13.3% | HCC-2998 colon 55.8% | KM12 colon 75.5%

CN1C(N2CCN(S(=O)(=O)c3ccccc3)CC2)=NS(=O)(=O)c2ccccc21
inactive: SR leukemia 32.2% | RPMI-8226 leukemia 98.4% | OVCAR-8 ovarian 80% | OVCAR-5 ovarian 97.9% | OVCAR-4 ovarian 111% | SK-OV-3 ovarian 109% | OVCAR-3 ovarian 101% | NCI/ADR-RES ovarian 99.7% | T-47D breast 101% | BT-549 breast 119% | SW-620 colon 123% | MCF7 breast 91.1% | HCT-116 colon 109% | HCC-2998 colon 101% | KM12 colon 91.5%
active: IGROV1 ovarian -25.4%

CCOC(=O)c1nc2c3ccccc3ccn2c1C(=O)OCC
inactive: SR leukemia 103% | RPMI-8226 leukemia 96.4% | OVCAR-8 ovarian 111% | OVCAR-5 ovarian 98% | OVCAR-4 ovarian 107% | SK-OV-3 ovarian 109% | IGROV1 ovarian 96.5% | OVCAR-3 ovarian 106% | NCI/ADR-RES ovarian 96% | T-47D breast 98.2% | BT-549 breast 103% | MDA-MB-435 melanoma 105% | MCF7 breast 95.9% | HCT-116 colon 104% | HCC-2998 colon 103% | KM12 colon 100%

CCOC(=O)c1ccc2c(c1)ncn2-c1ccc(NC(=O)Nc2cccc(C)c2)cc1
inactive: SR leukemia 19.9% | RPMI-8226 leukemia 45.5% | OVCAR-8 ovarian 83.8% | OVCAR-5 ovarian 85.5% | OVCAR-4 ovarian 75.7% | SK-OV-3 ovarian 97.5% | IGROV1 ovarian 98.9% | HS 578T breast 84.1% | NCI/ADR-RES ovarian 72.2% | T-47D breast 31.2% | BT-549 breast 115% | MDA-MB-435 melanoma 77.6% | SW-620 colon 81.6% | MCF7 breast 54.7% | HCT-116 colon 57.2% | HCC-2998 colon 90.6% | KM12 colon 27.7%

COC(=O)/C=C1\S/C(=N\NC(=O)c2cc3ccc2/C=C\c2ccc(cc2)/C=C\3)N(Cc2ccccc2)C1=O
inactive: OVCAR-8 ovarian 71.6% | OVCAR-5 ovarian 65.3% | OVCAR-4 ovarian 44.6% | SK-OV-3 ovarian 133% | IGROV1 ovarian 42.3% | HS 578T breast 87.4% | NCI/ADR-RES ovarian 70.4% | BT-549 breast 10.3% | MDA-MB-435 melanoma 91.6% | SW-620 colon 18.2% | MCF7 breast 32.7% | HCT-116 colon 49.5% | HCC-2998 colon 79.5% | KM12 colon 65.1%
active: SR leukemia -14.7% | RPMI-8226 leukemia -47% | T-47D breast -6.25%

O=S(=O)(Nc1ccc(-n2cnc3cc(-c4ccc(O)cc4)ccc32)cc1)c1ccccc1
active: T-47D breast 9.89%
inactive: SR leukemia 78% | RPMI-8226 leukemia 69.1% | OVCAR-8 ovarian 84.4% | OVCAR-5 ovarian 111% | OVCAR-4 ovarian 74.1% | SK-OV-3 ovarian 127% | IGROV1 ovarian 91.4% | OVCAR-3 ovarian 95.8% | NCI/ADR-RES ovarian 91.9% | BT-549 breast 94.3% | MDA-MB-435 melanoma 98.5% | SW-620 colon 109% | MCF7 breast 87.9% | HCT-116 colon 90.3% | HCC-2998 colon 115% | KM12 colon 54.6%

CCN(CC)CCCC(C)Nc1cc(O)cc2cccnc12 (configuration not stated)
inactive: SR leukemia 132% | RPMI-8226 leukemia 97.3% | OVCAR-8 ovarian 101% | OVCAR-5 ovarian 105% | OVCAR-4 ovarian 84.2% | SK-OV-3 ovarian 119% | IGROV1 ovarian 154% | OVCAR-3 ovarian 90.2% | NCI/ADR-RES ovarian 102% | T-47D breast 110% | BT-549 breast 105% | MDA-MB-435 melanoma 106% | SW-620 colon 97.2% | MCF7 breast 95% | HCT-116 colon 87.6% | HCC-2998 colon 96.4% | KM12 colon 105%

COc1ccc(C/C(C)=C(/c2ccc(OCCCN(C)C)cc2)c2ccc(OC(C)=O)cc2)cc1
active: SR leukemia 9.44%
inactive: RPMI-8226 leukemia 79.2% | OVCAR-8 ovarian 95.5% | OVCAR-5 ovarian 85.7% | OVCAR-4 ovarian 79.6% | SK-OV-3 ovarian 88% | IGROV1 ovarian 58.4% | HS 578T breast 64.1% | NCI/ADR-RES ovarian 92.3% | T-47D breast 56.4% | BT-549 breast 89% | MDA-MB-435 melanoma 48.4% | SW-620 colon 87.8% | MCF7 breast 18.1% | HCT-116 colon 55.3% | HCC-2998 colon 70.3% | KM12 colon 80.7%

O=C(Nc1ccc(-c2ccc3c(c2)NC(=O)/C3=C\c2ccc[nH]2)cc1)NC1CC1
inactive: SR leukemia 34.8% | RPMI-8226 leukemia 87% | OVCAR-8 ovarian 109% | OVCAR-5 ovarian 105% | OVCAR-4 ovarian 98.3% | SK-OV-3 ovarian 118% | IGROV1 ovarian 96.6% | HS 578T breast 97.1% | NCI/ADR-RES ovarian 105% | T-47D breast 32.1% | BT-549 breast 103% | MDA-MB-435 melanoma 98.6% | SW-620 colon 103% | MCF7 breast 15.8% | HCT-116 colon 96.6% | HCC-2998 colon 107% | KM12 colon 19.1%

O=C(NO)c1ccc(-n2nc(-c3ccccc3)c3ccccc32)cc1
inactive: SR leukemia 22.8% | RPMI-8226 leukemia 32.6% | OVCAR-8 ovarian 32.6% | OVCAR-5 ovarian 63.8% | OVCAR-4 ovarian 19.2% | SK-OV-3 ovarian 58.7% | IGROV1 ovarian 44.9% | HS 578T breast 55.5% | NCI/ADR-RES ovarian 22.7% | T-47D breast 37.3% | BT-549 breast 67.2% | MDA-MB-435 melanoma 84.7% | SW-620 colon 41.2% | MCF7 breast 22.4% | HCC-2998 colon 44.1% | KM12 colon 71.8%
active: HCT-116 colon 7.64%

N#C/C(=C\c1ccc([N+](=O)[O-])s1)c1nc2cc(Br)ccc2s1
active: SR leukemia -18.3% | RPMI-8226 leukemia -43.5% | OVCAR-8 ovarian -19.7% | OVCAR-4 ovarian -11.6% | IGROV1 ovarian -32.7% | OVCAR-3 ovarian -28.6% | NCI/ADR-RES ovarian -28.5% | T-47D breast 4.46% | BT-549 breast -13% | MDA-MB-435 melanoma 0.206% | MCF7 breast -14.2% | HCT-116 colon -66.4% | HCC-2998 colon -8.27%
inactive: OVCAR-5 ovarian 20.5% | SK-OV-3 ovarian 10.1% | KM12 colon 16.2%

C[C@H](c1nc2ccc(N)cc2[nH]1)[C@H]1CC[C@H]2[C@@H]3CCC4=CC(=O)CC[C@]4(C)[C@H]3CC[C@]12C
inactive: SR leukemia 44.4% | RPMI-8226 leukemia 64.5% | OVCAR-8 ovarian 91.4% | OVCAR-5 ovarian 102% | OVCAR-4 ovarian 88.1% | SK-OV-3 ovarian 91.2% | IGROV1 ovarian 85.1% | OVCAR-3 ovarian 91.5% | NCI/ADR-RES ovarian 89% | T-47D breast 77.8% | BT-549 breast 70% | SW-620 colon 102% | MCF7 breast 67.9% | HCT-116 colon 74.6% | HCC-2998 colon 93.5% | KM12 colon 91.8%

O=C1Nc2cc(-c3ccc(NC(=O)C4CC4)cc3)ccc2/C1=C/c1ccc[nH]1
inactive: SR leukemia 44.8% | RPMI-8226 leukemia 93.6% | OVCAR-8 ovarian 110% | OVCAR-5 ovarian 98% | OVCAR-4 ovarian 73.4% | SK-OV-3 ovarian 105% | IGROV1 ovarian 99.2% | HS 578T breast 110% | NCI/ADR-RES ovarian 106% | T-47D breast 21.7% | BT-549 breast 104% | MDA-MB-435 melanoma 99.9% | SW-620 colon 113% | MCF7 breast 12.8% | HCT-116 colon 104% | HCC-2998 colon 111% | KM12 colon 39.8%

NCCCCCCNc1cc(-c2cccc(OC(F)(F)F)c2)nc2ccc(N3CCCC3)cc12
inactive: OVCAR-5 ovarian 12.6% | SK-OV-3 ovarian 93.6% | BT-549 breast 55.7%
active: SR leukemia -24.7% | RPMI-8226 leukemia -37.8% | OVCAR-8 ovarian 2.63% | OVCAR-4 ovarian -39.8% | IGROV1 ovarian -55.6% | HS 578T breast -54% | NCI/ADR-RES ovarian 5.01% | T-47D breast -15.4% | MDA-MB-435 melanoma -99.8% | SW-620 colon -86.3% | MCF7 breast -72.6% | HCT-116 colon -63.3% | KM12 colon -82.7%

COc1ccc(/C=C/c2nc(Nc3ccc(Cl)cc3)c3ccccc3n2)cc1
inactive: RPMI-8226 leukemia 52.9% | OVCAR-8 ovarian 61.4% | OVCAR-5 ovarian 73.2% | OVCAR-4 ovarian 60.2% | SK-OV-3 ovarian 83.6% | OVCAR-3 ovarian 67.2% | HS 578T breast 70.5% | NCI/ADR-RES ovarian 65.7% | T-47D breast 49.9% | BT-549 breast 93.4% | SW-620 colon 48.7% | MCF7 breast 44% | HCT-116 colon 36.1% | HCC-2998 colon 63.9% | KM12 colon 48%
active: SR leukemia -3.22%

O=C(O)c1ccc(-c2nn(-c3ccc(C(F)(F)F)cc3)cc2CNc2ccc(Oc3ccccc3)cc2)cc1
inactive: SR leukemia 60.7% | RPMI-8226 leukemia 46.5% | OVCAR-8 ovarian 69% | OVCAR-5 ovarian 103% | OVCAR-4 ovarian 90.3% | SK-OV-3 ovarian 135% | OVCAR-3 ovarian 92.5% | HS 578T breast 95.7% | NCI/ADR-RES ovarian 81.9% | T-47D breast 65% | BT-549 breast 90.6% | MDA-MB-435 melanoma 87.5% | SW-620 colon 93.9% | MCF7 breast 70.3% | HCC-2998 colon 115% | KM12 colon 59.5%
